# Measurements as given in PubChem BioAssay (NCI).
# This is part of a sample that, as a whole, favours compounds with a hit. Of some 83,000 tested, about 20% had one in any assay.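 Negative percent growth values reflect cell death: -40 means 40% of the cells present at the start died, and -100 means all died.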 A number with no mark means an inactive call. Activity calls are given as the source filed them. The calls were made as follows: active = growth percent below 10; inactive = the rest.
# Key:
# Assay in all cases: NCI-60 one-dose screen, 48 h (100 = growth as untreated, 0 = no growth, -100 = all killed)
# Conditions in all cases: 10 µM unless noted
# [1] = system: HCT-15 colon
# [2] = system: HT29 colon
# [3] = system: SNB-75 CNS
# [4] = system: SNB-19 CNS
# [5] = system: U251 CNS
# [6] = system: PC-3 prostate
# [7] = system: SK-MEL-5 melanoma
# [8] = system: UACC-62 melanoma
# [9] = system: LOX IMVI melanoma
# [10] = system: SK-MEL-28 melanoma
# [11] = system: SK-MEL-2 melanoma
# [12] = system: EKVX NSCLC
# [13] = system: SN12C renal
# [14] = system: UO-31 renal
# [15] = system: TK-10 renal
# [16] = system: ACHN renal
# [17] = system: CAKI-1 renal
# [18] = system: A498 renal
# [19] = system: CCRF-CEM leukemia
# [20] = system: MOLT-4 leukemia
SMILES,growth [1],growth [2],growth [3],growth [4],growth [5],growth [6],growth [7],growth [8],growth [9],growth [10],growth [11],growth [12],growth [13],growth [14],growth [15],growth [16],growth [17],growth [18],growth [19],growth [20]
O=[N+]([O-])c1ccccc1Nc1ccc2ccccc2c1,93.5%,94.1%,62.9%,89.8%,92.7%,92.3%,98.6%,79.5%,92.5%,101%,104%,87.7%,98.9%,59.4%,99.7%,99.2%,78.3%,59.9%,92.3%,–
O=C(c1c[nH]c2ccccc12)c1n[nH]c(=S)n1-c1ccc([N+](=O)[O-])cc1,64.7%,98.6%,95.4%,116%,105%,83.9%,88.3%,93.1%,100%,107%,86.4%,94.6%,92.8%,75.2%,117%,96.1%,85.4%,87.9%,85.1%,–
COCCn1cc(-c2nc(-c3cn(CCOC)c4ncccc34)cs2)c2cc(F)ccc21,17.8%,57.6%,77.4%,90.4%,69.8%,39.2%,14.4%,61.8%,64.3%,91%,73.8%,23.2%,82.3%,68.3%,28.2%,76.7%,86.4%,73.3%,72.5%,68.9%
CC1(C)N=C(N)N=C(N)N1c1ccc(S(=O)(=O)Nc2nccs2)cc1,103%,102%,64.9%,98.2%,103%,93.7%,106%,93.6%,100%,106%,106%,102%,95.2%,89.5%,86.1%,108%,94.3%,96.2%,101%,103%
COc1ccc(-c2cc(C(=O)N3N=C(c4ccc(N)cc4)CC3c3ccc(Cl)cc3)c3cc(OC)ccc3n2)cc1 (stereo unspecified),22.4%,45.1%,87.3%,92.6%,74.9%,22.9%,88%,49%,39%,48%,88.5%,88.1%,84.5%,57%,101%,47%,90.5%,87.8%,23.1%,–
COc1ccc(C(O)c2cc3c(N)c(C(=O)Nc4cccc5ccccc45)sc3nc2C)cc1 (stereo unspecified),6.45% (active),6.41% (active),32.5%,25%,20.1%,14.1%,-47.4% (active),18.6%,19.1%,57.6%,35.8%,41.8%,14.4%,25.8%,63.8%,22%,15.5%,-13.1% (active),13.2%,–
COc1cc(/C=C/C(=O)c2cccc(-n3cc(-c4ccc(Cl)cc4)[nH]c3=O)c2)ccc1O,37.8%,27%,50.3%,94.9%,32.4%,34.2%,68.1%,64.3%,13.1%,58.6%,58.5%,68.7%,46.4%,31.2%,104%,60.4%,37.2%,106%,19.5%,24.2%
CCOC(=O)c1cnn(CC(C)O)c1NC(=O)NCc1cccc(F)c1 (stereo unspecified),107%,84.3%,104%,107%,97.4%,73.3%,100%,92.2%,97.1%,113%,85.6%,99.9%,103%,91.7%,86.9%,106%,97.3%,96.4%,-2.06% (active),81.4%
O=C1C=CC2(O)OC/C(=C\c3ccccc3)C(O)=C2C1=O (stereo unspecified),-6.43% (active),17.8%,38.8%,27.6%,-35.2% (active),0.717% (active),31.3%,-64.1% (active),-82.8% (active),51.9%,53.4%,54.1%,-30.7% (active),-91.5% (active),11.5%,-70.5% (active),10.6%,108%,2.55% (active),7.42% (active)
Cc1cc(O)c(=O)cc2c1C[C@H]1CC(C)(C)/C=C/C[C@]3(C)Oc4cc(=O)c(O)cc(C)c4C[C@H]3C[C@H](O)[C@@]1(C)O2,17.3%,7.77% (active),23.5%,4.62% (active),2.67% (active),10.2%,-9.26% (active),-56.5% (active),6.33% (active),5.5% (active),-0.26% (active),1.96% (active),0.888% (active),-3.55% (active),12.8%,6.64% (active),0.0892% (active),12.3%,9.98% (active),7.8% (active)
O=C(Nc1ccc(Nc2ccncc2)cc1)c1ccc(Nc2ccnc3ccc([N+](=O)[O-])cc23)cc1,99.3%,102%,97.8%,117%,95.5%,80.3%,97.5%,101%,90.6%,109%,111%,107%,113%,95.7%,140%,100%,105%,130%,63.9%,40.7%
O=C(/C=C/c1cccc(Oc2ccccc2)c1)c1ccc(Nc2nc(Nc3ccc(F)cc3)nc(Nc3ccc(Cl)cc3)n2)cc1,109%,101%,92.5%,108%,101%,94%,96.4%,105%,108%,112%,69.1%,106%,123%,91.8%,130%,98.6%,104%,113%,116%,-35.6% (active)
CC1(C)CC[C@]2(CO)CC[C@]3(C)[C@](O)([C@H](O)C[C@@H]4[C@@]5(C)CCCNC(C)(C)[C@@H]5CC[C@]43C)[C@@H]2C1,88.5%,20.6%,88.7%,103%,79.6%,75.9%,96.8%,103%,87.8%,100%,106%,107%,90%,73%,103%,108%,97.5%,83.6%,74.6%,46%
Oc1c(CN2CCC(N3CCOCC3)CC2)cc(Cc2cc(CN3CCC(N4CCOCC4)CC3)c(O)c3ncccc23)c2cccnc12,24%,30.2%,56.9%,29.3%,27.5%,13.1%,8.31% (active),-6.33% (active),1.05% (active),45%,53.7%,24.9%,29.1%,17.9%,42.3%,23.5%,13.2%,69.1%,12.6%,6.57% (active)
CC(C)C1C2=C(NCCN1C(=O)c1ccncc1)C(C)(C)N(Cc1ccccc1)C2=O (stereo unspecified),103%,92.8%,81.7%,101%,100%,96.1%,105%,95.6%,95.5%,114%,97.4%,99.1%,93.3%,83.2%,89.9%,105%,94.4%,113%,108%,84%
O=c1c2ccccc2n(C[C@H]2CO2)c2ccccc12,-16.8% (active),2.83% (active),-29.4% (active),22.3%,-6.13% (active),19.2%,-80.8% (active),-83.4% (active),-54.3% (active),2.83% (active),-64.5% (active),16.3%,6.14% (active),-27.5% (active),4.13% (active),-26.6% (active),-9.84% (active),96.1%,6.9% (active),0.563% (active)
